In all, about 5,500 compounds went through this assay and about 2,000 (36%) were called active. Another 18% or so got no clear call; they are omitted. Rule as the data show it: active = normalized growth mostly below about 0.91 (no sharp cut-off); inconclusive = no clear call, values can overlap the other calls; inactive = mostly above about 0.92. Some of the results follow.
Experiment: chemical genetic growth profiling, strain panel (AID 1159580);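 also: tested at 20 µM; growth read once vehicle control cultures reached saturation at 30 °C; 1 = growth at the plate median or of vehicle wells; lower values mean less growth of the strain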
Conditions: S. cerevisiae deletion strains, growth OD

Measured: normalized growth

CCCCCCCCCCCCCCCC(=O)OC[C@H](NC(=O)C(Cl)Cl)[C@H](O)c1ccc([N+](=O)[O-])cc1
inactive: locus YAL021C, strain ccr4, stronger effect = lower value 0.986 | locus YAL026C, strain drs2, stronger effect = lower value 0.995 | locus YAL030W, strain snc1, stronger effect = lower value 1.04 | locus YBL061C, strain skt5, stronger effect = lower value 1.02 | locus YBR009C, strain hhf1, stronger effect = lower value 1.02 | locus YBR023C, strain chs3, stronger effect = lower value 1.01 | locus YBR171W, strain sec66, stronger effect = lower value 1.06 | locus YBR231C, strain swc5, stronger effect = lower value 1.01 | locus YBR279W, strain paf1, stronger effect = lower value 1.02 | locus YCL011C, strain gbp2, stronger effect = lower value 1.03 | locus YCL016C, strain dcc1, stronger effect = lower value 1 | locus YCL069W, strain vba3, stronger effect = lower value 1.04 | locus YCR088W, strain abp1, stronger effect = lower value 1.04 | locus YDL005C, strain med2, stronger effect = lower value 1.05 | locus YDL040C, strain nat1, stronger effect = lower value 1.01 | locus YDR001C, strain nth1, stronger effect = lower value 1.03 | locus YDR069C, strain doa4, stronger effect = lower value 0.973 | locus YDR137W, strain rgp1, stronger effect = lower value 1.01 | locus YDR159W, strain sac3, stronger effect = lower value 1.03 | locus YDR195W, strain ref2 1.05 | locus YDR297W, strain sur2, stronger effect = lower value 1.03 | locus YDR334W, strain swr1, stronger effect = lower value 1.03 | locus YDR335W, strain msn5, stronger effect = lower value 1.02 | locus YDR392W, strain spt3, stronger effect = lower value 1.03 | locus YEL003W, strain gim4, stronger effect = lower value 1.04 | locus YEL037C, strain rad23, stronger effect = lower value 1.03 | locus YEL061C, strain CIN8 (second series), stronger effect = lower value 1.04 | locus YER015W, strain faa2, stronger effect = lower value 1 | locus YER016W, strain bim1, stronger effect = lower value 1.02 | locus YER111C, strain swi4, stronger effect = lower value 1.02 | locus YER155C, strain BEM2 (second series), stronger effect = lower value 1.03 | locus YFR010W, strain ubp6, stronger effect = lower value 1.01 | locus YGL167C, strain pmr1, stronger effect = lower value 1.03 | locus YGL173C, strain kem1, stronger effect = lower value 1.05 | locus YGL227W, strain vid30, stronger effect = lower value 1.04 | locus YGL240W, strain doc1, stronger effect = lower value 1.07 | locus YGL253W, strain hxk2, stronger effect = lower value 1.01 | locus YHR013C, strain ard1, stronger effect = lower value 1.07 | locus YHR027C, strain rpn1, stronger effect = lower value 0.992 | locus YHR030C, strain SLT2, stronger effect = lower value 0.97 | locus YHR079C, strain IRE1, stronger effect = lower value 0.985 | locus YHR142W, strain chs7, stronger effect = lower value 1.05 | locus YJL092W, strain hpr5, stronger effect = lower value 1.04 | locus YJL095W, strain BCK1 (second series), stronger effect = lower value 1.05 | locus YJL095W, strain BCK1, stronger effect = lower value 0.998 | locus YJL115W, strain asf1, stronger effect = lower value 1.05 | locus YJL129C, strain trk1, stronger effect = lower value 1.09 | locus YJL154C, strain vps35, stronger effect = lower value 1.03 | locus YJL164C, strain tpk1, stronger effect = lower value 1.04 | locus YJL166W, strain qcr8, stronger effect = lower value 1.03 | locus YJL187C, strain SWE1, stronger effect = lower value 1.05 | locus YJR066W, strain TOR1, stronger effect = lower value 0.984 | locus YKL160W, strain elf1, stronger effect = lower value 1.02 | locus YKR026C, strain gcn3, stronger effect = lower value 1.03 | locus YKR091W, strain srl3, stronger effect = lower value 1.02 | locus YLL001W, strain dnm1, stronger effect = lower value 1.02 | locus YLL026W, stronger effect = lower value 1 | locus YLL041C, strain sdh2, stronger effect = lower value 1.02 | locus YLR027C, strain aat2, stronger effect = lower value 1.02 | locus YLR113W, strain HOG1, stronger effect = lower value 0.975 | locus YLR221C, strain rsa3, stronger effect = lower value 1.02 | locus YLR258W, strain gsy2, stronger effect = lower value 1.03 | locus YLR262C, strain YPT6 (second series), stronger effect = lower value 1.03 | locus YLR320W, strain mms22, stronger effect = lower value 1.01 | locus YLR342W, strain FKS1, stronger effect = lower value 1.01 | locus YLR357W, strain rsc2, stronger effect = lower value 1.03 | locus YLR370C, strain arc18, stronger effect = lower value 1.04 | locus YLR384C, strain iki3, stronger effect = lower value 1.02 | locus YML120C, strain ndi1, stronger effect = lower value 1.01 | locus YMR125W, strain sto1, stronger effect = lower value 1.06 | locus YMR205C, strain PFK2, stronger effect = lower value 1.04 | locus YMR231W, strain pep5, stronger effect = lower value 1.03 | locus YNL071W, strain lat1, stronger effect = lower value 0.986 | locus YNL183C, strain NPR1, stronger effect = lower value 0.927 | locus YNL209W, strain ssb2, stronger effect = lower value 0.995 | locus YNL248C, strain rpa49, stronger effect = lower value 1.04 | locus YNL322C, strain KRE1 (second series), stronger effect = lower value 1.05 | locus YNR049C, strain mso1, stronger effect = lower value 1.04 | locus YOR001W, strain rrp6, stronger effect = lower value 1.03 | locus YOR070C, strain gyp1, stronger effect = lower value 1.03 | locus YOR080W, strain dia2, stronger effect = lower value 1.03 | locus YOR083W, strain WHI5, stronger effect = lower value 1 | locus YOR106W, strain vam3, stronger effect = lower value 1.02 | locus YOR231W, strain MKK1, stronger effect = lower value 0.997 | locus YOR265W, strain rbl2, stronger effect = lower value 1.02 | locus YOR270C, strain vph1, stronger effect = lower value 1 | locus YOR290C, strain snf2, stronger effect = lower value 0.999 | locus YPL051W, strain arl3, stronger effect = lower value 0.999 | locus YPL078C, strain atp4, stronger effect = lower value 1.04 | locus YPL106C, strain sse1, stronger effect = lower value 1.08 | locus YPL240C, strain hsp82, stronger effect = lower value 1.05 | locus YPL256C, strain CLN2, stronger effect = lower value 1.01
active: locus YMR058W, strain fet3, stronger effect = lower value 0.88 | locus YMR129W, stronger effect = lower value 1.09 [resistant]

From PubChem BioAssay AID1159580 (chemical genetic matrix, 2015)
